Compound activity as filed in PubChem BioAssay.
PERK inhibitor: block of dimerizer-induced PERK translation repression, primary screen, PERK inhibitor project, CHO PERK-DD cells, SEAP luminescence, HTS; Eukaryotic translation initiation factor 2-alpha kinase 3 (Homo sapiens), Q9NZJ5; CHO PERK-DD fusion, SEAP luminescence translation reporter; inhibition, % at 5.6 µM; 220,000 compounds, 0.17% hits; AID 1416, 2008;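 active = inhibition above the mean inhibition of all tested compounds plus 3 SD, set separately per screening campaign, cut at about 2.9% in these data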;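 also: PERK kinase domain activated by AP20187 dimerizer at 100 nM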
PABP polyA inh: PABP poly(A) RNA binding inhibitors, primary screen, biochemical, fluorescence polarization, uHTS | inhibition, % at 35 µM | Polyadenylate-binding protein 1 (Homo sapiens), P11940 | 290,000 compounds, 1% hits | AID 2014, 2009;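 also: calls also rest on retests at 20 µM and on dose response follow-up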
eIF4E 4G PPI: eIF4E–eIF4G protein interaction inhibitors, primary screen, biochemical, uHTS, TR-FRET, eIF4GI fragment. Eukaryotic translation initiation factor 4E (Mus musculus) + Eukaryotic translation …. TR-FRET eIF4E-eIF4GI(517-606) binding, 2 h. inhibition, % at 21.7 µM. 220,000 compounds, 0.37% hits;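 active = inhibition above about 30%, limit read from the data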
eIF4H inh: human eIF4H binding inhibitors, primary screen, translation initiation inhibitor project, biochemical, uHTS, fluorescence polarization; 290,000 compounds, 0.94% hits; inhibition, % at 35 µM; eIF4H fluorescence polarization binding assay; Eukaryotic translation initiation factor 4H (Homo sapiens), Q15056; AID 2012, 2009;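 also: calls also rest on retests at 20 µM and on dose response follow-up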
PABP1 MLLE inh: inhibitors of PABP1 MLLE–PAM2 peptide binding, primary screen, biochemical, fluorescence polarization, FITC-PAM2, GST-MLLE. 360,000 compounds, 0.36% hits. AID 588489, 2011. inhibition, % at 20 µM; in the data active = inhibition above about 35%, passing the limit was not always enough
A number is an active result; i = inactive; ? = inconclusive; nt = no result given; + = active, no number; [ ] = another dose, or the depositor's remark. The list is not random: actives were taken first. Their share in the collection is about 1.6%. Unless noted, no rule for the calls is given here.

SMILES	PERK inhibitor	PABP polyA inh	eIF4E 4G PPI	eIF4H inh	PABP1 MLLE inh
O=C(/C=C/c1ccco1)NC(=S)Nc1ccc(C(=O)O)cc1	nt	79	nt	97	i
Nc1n[nH]c2cc(=O)n(-c3ccc(Cl)cc3)nc12	i	83	i	99	i
CCOC(=O)c1sc(=S)n(C)c1NC(=O)c1ccccc1Cl	i	i	i	i	43.3
CSc1ncccc1C(=O)Nc1cccc(S(=O)(=O)N2CCCCCC2)c1	nt	nt	nt	nt	i
O=C1NC[C@H](Cc2ccccc2)N(CC2CCN(CCCC3CCCC3)CC2)C1=O	nt	nt	nt	nt	i
CCCCn1c(-c2ccc(Cl)c(Cl)c2)nc2cc3[nH]c(=O)c(C(C)C)nc3cc21	nt	i	nt	i	i
CCN(c1ccccc1)S(=O)(=O)c1ccc(N2CCN(c3ccccc3O)CC2)nc1	nt	nt	nt	nt	i
C[n+]1cccc2cccc([O-])c21	i	47	i	i	i
O=C(O)c1cccc(NC(=S)NC(=O)c2cncc(Br)c2)c1	nt	nt	nt	nt	i
O=C(N/N=C/c1c[nH]c2ccccc12)C1COc2ccccc2O1 (stereo not drawn)	i	i	48	i	i
O=S(=O)(c1ccccc1)N1CCCCC1CCc1ccccc1 (stereo not drawn)	nt	nt	nt	nt	i
CCOc1cc(/C=C2\C(=O)N(c3nc(-c4ccc(Br)cc4)cs3)N=C2c2ccccc2)ccc1O	i	i	i	83.7	i
O=C(CCS(=O)(=O)c1ccc(Br)cc1)NCc1ccco1	nt	i	nt	81	i
CC1(C2CC2)NC(=O)NC1=O (stereo not drawn)	i	i	90[fluorescence artefact?]	i	i
O=C(COC(=O)CCC(=O)c1ccc(F)cc1)NCc1ccccc1Cl	nt	nt	nt	nt	i
CCOC(=O)Cc1csc(NC(=S)NC(=O)c2ccccc2Br)n1	i	i	i	i	39
CCOC(=O)c1c(N)sc(=S)c2c1CCC2	i	72	i	33	41
CCN(CC)S(=O)(=O)c1cccc(NC(=O)COC(=O)/C=C/c2ccco2)c1	i	i	i	69	i
COc1cc2c(cc1NC(=O)c1ccc(C)c([N+](=O)[O-])c1)oc1ccccc12	i	i	i	+	i
Cc1cccn2cc(CNc3ccccc3)nc12	i	i	i	i	i
CN1C2C=C3C(C#N)=C(N)C(C#N)(C#N)[C@H](c4c(F)cccc4F)[C@H]3C1CC2 (stereo partly drawn)	i	i	i	i	i
COc1ccc(-c2cc(CCC(=O)N3CCN(c4cc(C)ccc4C)CC3)[nH]n2)cc1	nt	nt	nt	nt	i
COc1ccc(OC)c(/C=c2\sc3nc(-c4cccs4)nn3c2=O)c1	i	i	i	?	i
CC(=O)Oc1cccc(C2C3=C(CC(C)(C)CC3=O)Nc3ccccc3N2C(C)=O)c1 (stereo not drawn)	nt	i	nt	i	i
COc1ccc(CN2C(=NC(=O)c3ccccc3)SC3CS(=O)(=O)CC32)cc1 (stereo not drawn)	nt	i	nt	i	i
SMILES	PERK inhibitor	PABP polyA inh	eIF4E 4G PPI	eIF4H inh	PABP1 MLLE inh
Nc1ccn(Cc2ccccc2)n1	i	i	i	i	i
CCOC(=O)Cc1csc(NC(=O)/C=C/c2cccc(Br)c2)n1	i	61	i	+	i
Cn1cccc1C1Nc2ccccc2NC2=C1C(=O)CC(C)(C)C2 (stereo not drawn)	i	119	i	i	i
C=CCOC(=O)C(C#N)c1nc2ccccc2nc1N1CCN(Cc2ccc3c(c2)OCO3)CC1 (stereo not drawn)	i	100	i	69	i
COc1ccccc1CC(=O)NCC1CCCO1 (stereo not drawn)	nt	i	i	i	i
O=c1oc2ccccc2c2oc3cc(O)c(O)cc3c12	i	80	i	101	i
CCC1CCCCN1CCCNS(=O)(=O)c1ccc2c(c1)oc(=O)n2C (stereo not drawn)	nt	34	nt	i	i
COCCn1c(=N)c(C(=O)NCc2ccco2)cc2c(=O)n3ccccc3nc21	i	78.7	nt	112.8	i
O=C(NCc1ccccc1)c1cc(C2COCCN2C(=O)C/C=C/c2ccccc2)on1 (stereo not drawn)	nt	nt	nt	nt	i
